Results as given in the supplement of paper PMC11732987, “Enantioselective OTUD7B fragment discovery through chemoproteomics screening and high-throughput optimisation” (Communications Chemistry, 2025).

Experiments:
Assay in all cases: log2 ratio of Biotin-Ahx-Ub-VS probe labelling (fragment/DMSO); higher = less target engagement (more negative = stronger competition), active = hit call of the paper (q ≤ 0.05, log2 ratio ≤ -1)
Conditions in all cases: compound concentration: 200 uM; treatment time: 3 h
USP19 = biological target: T1, USP19 (UniProt O94966)
T1 sequence (whole entry): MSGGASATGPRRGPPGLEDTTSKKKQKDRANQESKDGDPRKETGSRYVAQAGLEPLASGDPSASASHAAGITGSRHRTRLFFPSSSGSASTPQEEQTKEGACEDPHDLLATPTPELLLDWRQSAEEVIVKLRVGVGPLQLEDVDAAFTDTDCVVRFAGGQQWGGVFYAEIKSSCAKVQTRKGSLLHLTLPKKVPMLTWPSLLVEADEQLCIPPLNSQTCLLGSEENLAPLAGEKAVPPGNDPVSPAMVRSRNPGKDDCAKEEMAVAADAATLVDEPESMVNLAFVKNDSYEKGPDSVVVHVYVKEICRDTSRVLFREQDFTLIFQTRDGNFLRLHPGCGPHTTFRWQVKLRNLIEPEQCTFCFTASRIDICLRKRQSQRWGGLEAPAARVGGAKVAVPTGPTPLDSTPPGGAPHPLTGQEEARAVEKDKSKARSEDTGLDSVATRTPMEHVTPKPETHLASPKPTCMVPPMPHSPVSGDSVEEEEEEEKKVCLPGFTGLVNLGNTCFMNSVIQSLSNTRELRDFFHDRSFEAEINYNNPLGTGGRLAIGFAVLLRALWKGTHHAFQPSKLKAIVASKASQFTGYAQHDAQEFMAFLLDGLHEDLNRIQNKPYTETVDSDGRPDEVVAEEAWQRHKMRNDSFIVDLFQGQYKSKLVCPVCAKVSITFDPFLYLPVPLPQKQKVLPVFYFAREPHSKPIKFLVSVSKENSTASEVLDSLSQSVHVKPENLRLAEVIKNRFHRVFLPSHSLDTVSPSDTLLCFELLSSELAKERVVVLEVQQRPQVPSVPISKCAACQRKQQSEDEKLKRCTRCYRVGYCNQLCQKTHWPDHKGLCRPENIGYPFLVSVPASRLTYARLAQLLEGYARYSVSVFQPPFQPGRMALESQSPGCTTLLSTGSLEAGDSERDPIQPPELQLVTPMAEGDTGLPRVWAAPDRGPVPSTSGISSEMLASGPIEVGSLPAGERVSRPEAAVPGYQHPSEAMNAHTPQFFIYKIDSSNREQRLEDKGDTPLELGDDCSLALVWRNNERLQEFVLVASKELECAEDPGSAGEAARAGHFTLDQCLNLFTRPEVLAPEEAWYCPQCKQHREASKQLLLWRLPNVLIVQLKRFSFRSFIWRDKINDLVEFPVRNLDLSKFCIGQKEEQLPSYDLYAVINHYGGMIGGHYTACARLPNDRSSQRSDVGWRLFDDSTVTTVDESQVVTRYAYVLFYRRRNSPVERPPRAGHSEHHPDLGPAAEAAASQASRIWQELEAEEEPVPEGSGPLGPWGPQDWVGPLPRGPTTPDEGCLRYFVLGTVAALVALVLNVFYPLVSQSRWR
Summary of the method: (§1)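 Fragment (200 µM) or vehicle was incubated for 3 h with triplicate HEK293T lysate samples of 495 µg, which were then treated with Biotin-Ahx-Ub-VS at 0.5 µM final for 1 h. Labelled DUBs were enriched on NeutrAvidin, digested with LysC and trypsin, and analysed by diaPASEF LC-MS/MS. Values are average log2 fragment/vehicle ratios from an unpaired t-test on global-median-normalised Spectronaut label-free quantities, using proteins with ≥2 unique peptides.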

USP22 = biological target: T2, USP22 (UniProt Q9UPT9)
T2 sequence (whole entry): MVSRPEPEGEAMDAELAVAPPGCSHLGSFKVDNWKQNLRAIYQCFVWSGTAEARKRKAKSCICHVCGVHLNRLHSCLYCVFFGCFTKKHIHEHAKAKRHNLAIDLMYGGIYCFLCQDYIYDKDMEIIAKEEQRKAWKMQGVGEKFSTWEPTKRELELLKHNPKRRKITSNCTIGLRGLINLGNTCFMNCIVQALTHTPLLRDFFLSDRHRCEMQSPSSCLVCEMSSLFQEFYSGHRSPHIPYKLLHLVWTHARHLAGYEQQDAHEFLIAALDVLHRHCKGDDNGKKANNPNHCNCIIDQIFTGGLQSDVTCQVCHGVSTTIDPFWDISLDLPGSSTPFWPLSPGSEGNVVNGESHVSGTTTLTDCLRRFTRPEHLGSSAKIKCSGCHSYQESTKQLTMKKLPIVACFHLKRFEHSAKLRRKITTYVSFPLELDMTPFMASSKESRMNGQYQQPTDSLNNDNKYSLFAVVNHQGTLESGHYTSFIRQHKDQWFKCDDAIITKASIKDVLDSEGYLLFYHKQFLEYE
Summary of the method: as §1

USP24 = USP24 (UniProt Q9UPU5)
Summary of the method: as §1

USP25 = biological target: T3, USP25 (UniProt Q9UHP3)
T3 sequence (whole entry): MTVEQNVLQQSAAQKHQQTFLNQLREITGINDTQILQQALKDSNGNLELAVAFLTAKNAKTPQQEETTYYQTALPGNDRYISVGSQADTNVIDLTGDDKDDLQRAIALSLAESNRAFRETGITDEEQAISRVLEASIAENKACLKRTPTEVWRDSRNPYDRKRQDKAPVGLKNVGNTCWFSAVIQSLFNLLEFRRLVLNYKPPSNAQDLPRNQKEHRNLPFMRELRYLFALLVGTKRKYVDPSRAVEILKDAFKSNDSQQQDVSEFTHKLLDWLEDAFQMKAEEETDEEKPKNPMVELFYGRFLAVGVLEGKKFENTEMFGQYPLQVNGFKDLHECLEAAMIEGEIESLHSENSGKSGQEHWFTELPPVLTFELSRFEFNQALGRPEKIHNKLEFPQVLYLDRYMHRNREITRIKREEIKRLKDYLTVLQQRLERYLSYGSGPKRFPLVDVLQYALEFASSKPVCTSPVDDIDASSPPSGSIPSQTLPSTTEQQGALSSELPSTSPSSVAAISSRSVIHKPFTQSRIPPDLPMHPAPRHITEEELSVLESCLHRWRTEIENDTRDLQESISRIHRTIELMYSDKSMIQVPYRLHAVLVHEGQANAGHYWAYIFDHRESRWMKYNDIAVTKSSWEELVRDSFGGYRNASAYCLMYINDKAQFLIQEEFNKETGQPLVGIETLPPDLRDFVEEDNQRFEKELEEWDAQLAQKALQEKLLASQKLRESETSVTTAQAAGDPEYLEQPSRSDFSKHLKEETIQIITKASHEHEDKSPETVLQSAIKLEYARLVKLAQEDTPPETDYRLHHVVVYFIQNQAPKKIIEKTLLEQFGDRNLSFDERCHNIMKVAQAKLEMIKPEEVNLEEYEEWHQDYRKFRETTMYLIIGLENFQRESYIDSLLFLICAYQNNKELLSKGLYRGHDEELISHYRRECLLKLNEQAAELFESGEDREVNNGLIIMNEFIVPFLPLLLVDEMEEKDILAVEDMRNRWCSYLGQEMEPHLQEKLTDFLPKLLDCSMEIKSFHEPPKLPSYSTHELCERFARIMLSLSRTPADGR
Summary of the method: as §1

USP28 = biological target: T4, USP28 (UniProt Q96RU2)
T4 sequence (whole entry): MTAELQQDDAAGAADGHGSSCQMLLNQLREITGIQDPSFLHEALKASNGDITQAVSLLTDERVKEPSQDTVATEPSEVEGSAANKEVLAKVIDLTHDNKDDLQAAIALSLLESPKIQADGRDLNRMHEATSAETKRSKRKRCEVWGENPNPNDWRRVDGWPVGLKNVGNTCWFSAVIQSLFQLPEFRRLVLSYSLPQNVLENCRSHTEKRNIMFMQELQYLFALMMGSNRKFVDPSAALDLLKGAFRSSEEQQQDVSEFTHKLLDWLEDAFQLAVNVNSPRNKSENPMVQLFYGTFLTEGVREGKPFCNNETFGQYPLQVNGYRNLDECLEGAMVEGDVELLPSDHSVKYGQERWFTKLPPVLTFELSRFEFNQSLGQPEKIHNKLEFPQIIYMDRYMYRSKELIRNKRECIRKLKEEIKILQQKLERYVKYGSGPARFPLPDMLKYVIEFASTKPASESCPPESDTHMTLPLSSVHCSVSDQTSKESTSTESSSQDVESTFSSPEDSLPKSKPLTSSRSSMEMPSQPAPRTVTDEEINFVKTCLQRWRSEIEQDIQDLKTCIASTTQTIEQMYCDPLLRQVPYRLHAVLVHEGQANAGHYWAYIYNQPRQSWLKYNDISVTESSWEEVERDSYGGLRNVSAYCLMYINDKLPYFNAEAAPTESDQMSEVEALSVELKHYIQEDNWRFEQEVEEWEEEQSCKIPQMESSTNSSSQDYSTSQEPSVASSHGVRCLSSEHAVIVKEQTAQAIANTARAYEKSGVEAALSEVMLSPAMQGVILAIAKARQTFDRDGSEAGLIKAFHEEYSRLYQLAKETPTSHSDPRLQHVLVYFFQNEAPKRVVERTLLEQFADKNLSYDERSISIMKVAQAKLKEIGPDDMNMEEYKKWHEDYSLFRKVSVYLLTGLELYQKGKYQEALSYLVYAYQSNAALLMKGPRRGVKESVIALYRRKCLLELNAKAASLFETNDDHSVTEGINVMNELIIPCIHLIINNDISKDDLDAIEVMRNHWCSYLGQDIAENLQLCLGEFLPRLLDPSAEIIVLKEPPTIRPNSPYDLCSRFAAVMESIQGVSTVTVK
Summary of the method: as §1

Measured: log2 ratio of Biotin-Ahx-Ub-VS probe labelling

Chain of USP24 (Q9UPU5 whole entry): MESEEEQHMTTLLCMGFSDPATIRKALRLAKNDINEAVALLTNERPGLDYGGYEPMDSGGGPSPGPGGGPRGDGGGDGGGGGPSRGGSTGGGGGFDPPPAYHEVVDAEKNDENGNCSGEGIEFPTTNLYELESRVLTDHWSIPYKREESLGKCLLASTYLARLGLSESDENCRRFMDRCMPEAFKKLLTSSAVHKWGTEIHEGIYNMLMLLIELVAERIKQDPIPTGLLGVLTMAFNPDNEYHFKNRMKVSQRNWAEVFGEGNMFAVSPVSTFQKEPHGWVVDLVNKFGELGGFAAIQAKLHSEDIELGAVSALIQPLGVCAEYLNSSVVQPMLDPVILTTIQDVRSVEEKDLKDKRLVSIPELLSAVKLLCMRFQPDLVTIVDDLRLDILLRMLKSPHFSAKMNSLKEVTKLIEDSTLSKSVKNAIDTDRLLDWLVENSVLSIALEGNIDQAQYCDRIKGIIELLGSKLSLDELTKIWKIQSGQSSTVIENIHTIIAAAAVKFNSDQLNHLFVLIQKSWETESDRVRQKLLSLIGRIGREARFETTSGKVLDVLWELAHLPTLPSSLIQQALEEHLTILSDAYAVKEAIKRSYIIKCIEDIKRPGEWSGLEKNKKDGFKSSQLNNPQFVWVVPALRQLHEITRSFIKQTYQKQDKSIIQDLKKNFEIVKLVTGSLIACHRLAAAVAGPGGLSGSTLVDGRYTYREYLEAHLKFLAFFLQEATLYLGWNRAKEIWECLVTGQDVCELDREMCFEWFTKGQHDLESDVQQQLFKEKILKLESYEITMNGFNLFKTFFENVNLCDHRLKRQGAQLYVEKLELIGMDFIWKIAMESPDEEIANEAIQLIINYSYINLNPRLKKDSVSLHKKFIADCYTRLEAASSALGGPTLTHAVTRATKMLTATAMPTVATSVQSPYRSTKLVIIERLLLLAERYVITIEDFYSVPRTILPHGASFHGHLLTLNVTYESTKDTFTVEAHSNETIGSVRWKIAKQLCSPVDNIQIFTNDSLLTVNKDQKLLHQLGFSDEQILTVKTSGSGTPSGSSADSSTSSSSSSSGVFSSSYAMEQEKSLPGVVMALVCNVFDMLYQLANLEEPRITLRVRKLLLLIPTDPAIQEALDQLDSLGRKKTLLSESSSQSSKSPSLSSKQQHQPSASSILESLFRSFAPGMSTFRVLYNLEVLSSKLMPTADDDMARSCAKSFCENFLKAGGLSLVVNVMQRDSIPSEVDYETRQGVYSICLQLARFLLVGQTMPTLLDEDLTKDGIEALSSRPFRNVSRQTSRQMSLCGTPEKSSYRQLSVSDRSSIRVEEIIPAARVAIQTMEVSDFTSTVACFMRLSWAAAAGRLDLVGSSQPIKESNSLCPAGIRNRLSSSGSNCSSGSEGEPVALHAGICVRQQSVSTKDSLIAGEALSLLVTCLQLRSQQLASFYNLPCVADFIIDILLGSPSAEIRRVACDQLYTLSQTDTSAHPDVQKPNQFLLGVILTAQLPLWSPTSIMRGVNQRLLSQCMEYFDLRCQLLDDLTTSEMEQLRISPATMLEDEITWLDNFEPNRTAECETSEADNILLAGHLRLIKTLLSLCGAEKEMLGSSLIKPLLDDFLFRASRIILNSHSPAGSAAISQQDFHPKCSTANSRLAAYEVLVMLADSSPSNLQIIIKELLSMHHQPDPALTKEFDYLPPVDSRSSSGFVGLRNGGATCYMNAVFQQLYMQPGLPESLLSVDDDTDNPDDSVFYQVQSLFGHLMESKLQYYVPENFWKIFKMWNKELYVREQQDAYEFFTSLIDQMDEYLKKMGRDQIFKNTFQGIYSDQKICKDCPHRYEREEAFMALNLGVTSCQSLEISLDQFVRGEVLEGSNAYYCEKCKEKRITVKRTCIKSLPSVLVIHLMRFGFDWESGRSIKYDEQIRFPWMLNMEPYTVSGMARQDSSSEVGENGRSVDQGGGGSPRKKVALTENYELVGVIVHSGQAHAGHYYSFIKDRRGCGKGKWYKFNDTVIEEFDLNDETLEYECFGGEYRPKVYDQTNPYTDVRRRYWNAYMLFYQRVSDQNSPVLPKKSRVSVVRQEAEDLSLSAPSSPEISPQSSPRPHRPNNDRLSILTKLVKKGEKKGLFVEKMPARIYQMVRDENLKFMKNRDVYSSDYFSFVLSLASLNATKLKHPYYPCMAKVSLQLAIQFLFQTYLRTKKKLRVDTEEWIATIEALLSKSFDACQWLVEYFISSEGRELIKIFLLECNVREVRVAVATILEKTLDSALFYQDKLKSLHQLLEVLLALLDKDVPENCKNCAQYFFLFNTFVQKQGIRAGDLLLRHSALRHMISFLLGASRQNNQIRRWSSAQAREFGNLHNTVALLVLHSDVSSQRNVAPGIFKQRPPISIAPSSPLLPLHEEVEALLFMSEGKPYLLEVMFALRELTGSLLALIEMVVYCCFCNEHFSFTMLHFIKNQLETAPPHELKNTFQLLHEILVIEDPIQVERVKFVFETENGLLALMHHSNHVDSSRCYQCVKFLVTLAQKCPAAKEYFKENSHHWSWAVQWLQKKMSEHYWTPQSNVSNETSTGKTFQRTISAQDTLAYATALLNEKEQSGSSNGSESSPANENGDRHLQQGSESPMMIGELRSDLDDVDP

O=C(CCl)NCc1ccc(Cl)cc1
inactive: USP19 -0.0819 | USP22 -0.199 | USP24 -0.0304 | USP25 -0.395 | USP28 -0.414
